# In the library only some 4.7% were active in any assay of this set; here they are far more common.
# D1 ag – agonists of human D1 dopamine receptor. HEK293 T-REx D1 cells, calcium flux, agonist mode. activation, % at 2 µM. actives 1% (n = 360,000); further: 0% is about no effect
# Target sequence (P21728 whole entry, looked up): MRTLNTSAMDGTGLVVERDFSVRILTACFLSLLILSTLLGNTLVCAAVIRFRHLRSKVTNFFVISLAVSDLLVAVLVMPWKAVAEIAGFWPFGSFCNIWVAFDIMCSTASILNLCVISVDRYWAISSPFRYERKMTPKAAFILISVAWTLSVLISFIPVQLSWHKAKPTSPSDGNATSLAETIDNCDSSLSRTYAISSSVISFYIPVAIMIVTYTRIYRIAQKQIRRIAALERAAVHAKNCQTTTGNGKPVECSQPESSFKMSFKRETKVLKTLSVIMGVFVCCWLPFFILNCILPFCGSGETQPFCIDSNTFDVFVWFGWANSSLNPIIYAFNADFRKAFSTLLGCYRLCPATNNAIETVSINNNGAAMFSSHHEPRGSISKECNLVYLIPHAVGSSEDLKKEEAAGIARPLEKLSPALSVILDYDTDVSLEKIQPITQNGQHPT
#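 Tetracycline-induced HEK293 TREx D1 cells, force-coupled to calcium signalling, were dye-loaded with a no-wash calcium kit. Compound was pin-added after a 10 s baseline. Fluorescence was read kinetically at 1 cycle/s for 180 s, with calcium rises flagged as agonism.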
# D1 potentiator – human D1 dopamine receptor positive modulation | P21728 | HEK293 TREx D1 cells, calcium flux, dopamine EC20 potentiation | potentiation, % at 10 µM | actives 0.036% (n = 360,000); in the data active means potentiation above about 30%; further: 0% is about no effect
# D1 antag – human D1 dopamine receptor antagonism. actives 3.2% (n = 360,000). HEK293 TREx D1 cells, calcium flux, dopamine EC80; stronger effect = lower value. activity change, negative = inhibition, % at 10 µM. P21728. AID 504652; in the data active means activity change below about -30%; further: on the % scale 0 is the no-effect control and ±100 the full control effect
#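 Allosteric or orthosteric antagonism assessed as attenuation of the calcium response to EC80 dopamine, added 180 s after compound, in induced HEK293 Trex D1 cells loaded with no-wash calcium dye.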
# TRHR ag – agonists of human TRH receptor. actives 0.18% (n = 360,000). activation, % at 2 µM. P34981. TRHR cells, calcium flux fluo-8, FDSS agonist mode; further: 0% is about no effect
#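 Steps: seed TRHR cells overnight; add fluo-8 no-wash Ca dye, RT 30 min–1.5 h; record 10 s baseline; pin-transfer compounds; monitor fluorescence 1 cycle/s for the agonist window. Calcium increases flag candidate agonists.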
# TRHR PAM – allosterically enhances the human TRH receptor; P34981; TRHR cells, fluo-8 calcium fluorescence, EC20 TRH enhancement; enhancement, % at 2 µM; actives 0.66% (n = 360,000); AID 493056; in the data active means enhancement above about 30%; further: 0% is about no effect
#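 Enhancer read-out: after compound pinning and an initial kinetic agonist-mode read, an EC20 of TRH (10 nM final) was injected and fluo-8 calcium signal (Ex 480/Em 530) followed at 1 s/cycle for 100 cycles in TRHR-expressing cells.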
# Active calls of the source: *; . = no result shown; ! = repeats disagree. Unless noted, no stated cut-off is given here; in the data, active means activation above about 30%; inactive means the rest.
SMILES,D1 ag,D1 potentiator,D1 antag,TRHR ag,TRHR PAM
CC(C)c1nc(SCC(=O)Nc2ccc(N3CCOCC3)cc2)c2ccccc2n1,0.6,-2.6,-18.4,-0.4,-0.7
Cc1ccc(-n2nc3c(N4CCC(C(=O)NCCc5ccccc5)CC4)nnc(C)c3c2C)cc1,4.7,-3.0,-72.4*,-0.3,1.7
Cc1ccc(C(=O)NCC(c2cccnc2)N2CCc3ccccc3C2)cc1C (stereo not drawn),3.3,-3.4,-31.2*,0.1,1.5
CCS(=O)(=O)N1CCC(C(=O)NCc2ccccc2OC)CC1,-0.6,-1.8,-43.4*,1.2,-1.3
CN(C)CCCC1(c2ccc(F)cc2)OCc2cc(C#N)ccc21 (stereo not drawn),8.9,-2.5,-52.5*!,0.2,-3.8
CCOC(=O)N1CCN(CCC(=O)c2ccc(Cl)cc2)CC1,3.3,-0.5,-7.6,-0.4,-1.6
CN(Cc1nccs1)C(=O)c1cc(COc2cccc3cnccc23)on1,15.8,-0.5,-31.7*,0.1,-4.0
O=S(=O)(c1cc(F)ccc1F)N1CCN(c2ccccn2)CC1,0.1,-0.2,-51.9*,-0.2,5.7
CCc1ccc(S(=O)(=O)c2c[nH]c3cc(OC)c(OC)cc3c2=O)cc1,-0.6,-3.8,-42.9*,0.1,5.3
COc1ccc(C2/C=C\CN(C(=O)c3ccc(C)cc3)[C@H](Cc3ccccc3)C(=O)N2Cc2ccc(F)cc2)cc1 (stereo partly drawn),3.1,6.5,-49.9*,0.2,5.6
CN(C)CC(C)(C)CNS(=O)(=O)CC12CCC(CC1=O)C2(C)C (stereo not drawn),-1.3,0.1,-75.0*,0.6,2.7
O=C(CCC1N=C2c3ccccc3N=C(SCC(=O)Nc3ccccc3F)N2C1=O)NCc1ccco1 (stereo not drawn),1.4,-1.1,0.8,-0.1,-1.8
CCOc1ccc(C2c3c(oc4ccccc4c3=O)C(=O)N2c2nnc(C)s2)cc1OC (stereo not drawn),-0.3,-5.8,-14.5,0.5,-0.4
CCN1CCN(c2ccc(S(=O)(=O)N3CCOCC3)cc2NC(=O)c2cc(Cl)nc3ccccc23)CC1,3.6,-3.7,-32.6*,-0.1,-5.7
NC(=O)NC(c1ccccc1)c1ccccc1,184.7*,34.8*,.,0.7,-5.1
O=C(NCCC1=CCCCC1)c1cccc(S(=O)(=O)N2CCCCC2)c1,6.1,-8.2,-38.7*,0.6,1.8
C/C(=N\OCc1nc2ccccc2c(=O)n1/N=C/c1cc(C)cc([N+](=O)[O-])c1O)c1ccccc1,11.8,-0.1,-32.6*,0.4,-0.8
COc1cccc(CNC(=O)c2ccc3c(c2)c(C)c(C)n3Cc2ccccc2)c1,1.6,-7.1,-32.6*,0.4,-6.9
Cc1cc2c(s1)c1cnn(Cc3ccccc3Br)c(=O)c1n2C,2.1,-5.7,5.1,-2.2,-2.0
CC(=O)c1ccc(NC(=O)CN2CCN(S(=O)(=O)c3ccc4ccccc4c3)CC2)cc1,35.0*,.,-35.3*,0.8,2.0
Cn1c(=O)c2c(nc(CN3CCN(Cc4ccccc4)CC3)n2Cc2cccc(Cl)c2)n(C)c1=O,39.9*,-13.9,0.6,-1.1,-3.3
Cc1nc(-n2nc(C)c(Cc3ccccc3Cl)c2C)sc1C(=O)N1CCCCC1C (stereo not drawn),0.3,2.4,-13.2,0.0,1.9
O=C(CSc1ncnc2c1nnn2Cc1ccccc1F)NCC1CCCO1 (stereo not drawn),5.1,-2.3,7.4,-0.2,1.7
Cc1cc(-n2c(SCC(=O)Nc3ccc(Br)cc3)nc3n[nH]c(C)c3c2=N)ccc1Cl,0.9,-6.7,-1.5,1.3,-0.8
CCC(C)c1ccc(C(C)NC(=S)NCc2ccc(F)cc2)cc1 (stereo not drawn),21.1,-3.9,-14.0,3.4,-0.3
SMILES,D1 ag,D1 potentiator,D1 antag,TRHR ag,TRHR PAM
N#C/C(=C\c1ccc(-c2ccc(C(=O)O)cc2)o1)C(=O)Nc1ccccc1C(=O)O,-0.4,0.8,-1.9,-0.5,-4.9
COc1ccccc1C1CCN(Cc2ccccc2)CC1,-0.9,-22.2,-46.1*,-0.2,-1.7
Cc1ccccc1CNC(=O)CCSCc1cnn(-c2ccccc2)c1-n1cccc1,2.6,-0.8,2.6,0.0,2.3
O=C1CC(c2cc(F)cc(F)c2)c2cc3c(cc2N1)OCO3 (stereo not drawn),10.9,-2.6,-3.8,0.3,2.1
Cc1cc2oc(C(=O)Nc3c(C)n(C)n(-c4ccccc4)c3=O)c(C)c2cc1C,1.0,-3.3,-1.0,-0.4,-0.2
Cc1ccc(Cn2c(C)c3cnn(CC(=O)N4CCN(c5ccc(F)cc5)CC4)c(=O)c3c2C)cc1,3.9,-4.5,1.5,-0.7,11.7
CCc1ccc(C(=O)c2cn(CC(=O)Nc3ccc4c(c3)OCO4)c3ccc(OC)cc3c2=O)cc1,2.2,-1.2,-2.0,-0.2,1.9
COC(=O)c1ccc(NC(=O)C[n+]2ccccc2)cc1,5.4,-2.4,1.8,0.6,-0.8
Cc1ccc(S(=O)(=O)C(CNC(=O)C(=O)NCCc2ccc(F)cc2)c2cccs2)cc1 (stereo not drawn),5.3,-3.5,.,0.2,-7.4
CCCCOc1ccc(C(=O)N(Cc2ccc(N(C)C)cc2)Cc2ccco2)cc1,0.0,-1.2,-1.7,0.4,-5.9
Cc1sc2ncn(CC(=O)NCCCOC(C)C)c(=O)c2c1S(=O)(=O)N1CCN(c2ncccn2)CC1,0.6,-13.9,-64.2*,0.2,-3.0
CCn1c(C(=O)Nc2ccccc2C(=O)OC)cc2sc(Cl)cc21,2.6,7.7,15.0,-0.2,3.8
Cc1ccc(N2C(=O)C3C(C(=O)c4ccccc4)=NN(c4ccccc4)C3C2=O)cc1 (stereo not drawn),117.2*,-6.2,-10.6,-1.0,-0.6
Cc1ccc(NC(=S)NC(=O)C2CC2)cc1Cl,1.1,-5.2,-72.6*,-1.3,2.4
CCOC(=O)C(Cc1c[nH]c2ccccc12)NC(=O)COc1ccc(CC)cc1 (stereo not drawn),2.8,0.5,0.9,-0.9,-3.6
O=C(CNC(=O)c1cccc(Cl)c1)OC(C(=O)Nc1cc(C(F)(F)F)ccc1Cl)c1ccccc1 (stereo not drawn),12.3,-1.0,-1.7,-0.2,11.2
O=C(COC(=O)/C=C/c1ccccc1Cl)NC(=O)NCc1ccccc1,31.8*,7.9,-10.6,0.8,-2.2
COc1ccc(CNC(=O)C2CCN(C(=O)N3CC(C)Oc4ccc(C)cc43)CC2)cc1 (stereo not drawn),2.7,-0.6,-5.6,-0.1,-3.4
CCOC(=O)c1ccc(N2C(=O)c3n[nH]c(-c4ccco4)c3C2c2cccc(F)c2)cc1 (stereo not drawn),16.3,9.0,33.2,6.9,33.9*
Cc1ccc(OCc2cc(C(=O)NCc3ccc(OC(F)(F)F)cc3)no2)cn1,51.5*,1.5,-27.1,2.2,1.9
O=S(=O)(c1ccc(F)cc1)N1CCN(c2nc(-c3ccc(F)cc3)nc3cc(Cl)ccc23)CC1,-0.1,-5.8,-27.6,0.2,-1.2
CCN1C(=O)C(CC(=O)Nc2ccc(F)cc2)N(Cc2ccco2)C1=S (stereo not drawn),4.8,-3.0,13.3,1.2,10.7
Cc1cccc(C)c1NC(=O)CN(C)S(=O)(=O)c1ccc2c(c1)n(C)c(=O)c(=O)n2C,1.3,-2.4,23.6,0.2,-7.6
CC1CN(C(=O)N2CCC(C(=O)NCCCc3ccccc3)CC2)c2cc(Cl)ccc2O1 (stereo not drawn),-0.5,-2.6,-57.2*,-1.0,0.5

# Assay outcomes from PubChem BioAssay.
